PubChem BioAssay (NCATS)
Results filed as inconclusive are left out. Entries that show only a call come without a potency. Activity calls are given as the source filed them. Calls come from the whole dose curve; as a rule, active = well fitted inhibition curve with a large enough effect; inconclusive = small, poorly fitted or top-dose-only effect, or effect the other way; inactive = flat fitted curve, though single readings scatter.

biological target: ATP-dependent 6-phosphofructokinase (Trypanosoma brucei brucei) (UniProt O15648); experiment: qHTS Assay to Find Inhibitors of T. brucei phosphofructokinase: hit validation (AID 492961); settings: T. brucei PFK, ADP-Glo luminescence; series mostly up to 51.4 µM
Procedure, shortened: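 Luminescence from ADP-Glo reports ADP generated as T. brucei PFK (1.25 nM) phosphorylates 0.5 mM fructose-6-phosphate using 0.1 mM ATP. Reactions ran 45 min at room temperature, pH 8.0.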

ATP-dependent 6-phosphofructokinase (Trypanosoma brucei brucei), sequence (O15648 whole entry, looked up): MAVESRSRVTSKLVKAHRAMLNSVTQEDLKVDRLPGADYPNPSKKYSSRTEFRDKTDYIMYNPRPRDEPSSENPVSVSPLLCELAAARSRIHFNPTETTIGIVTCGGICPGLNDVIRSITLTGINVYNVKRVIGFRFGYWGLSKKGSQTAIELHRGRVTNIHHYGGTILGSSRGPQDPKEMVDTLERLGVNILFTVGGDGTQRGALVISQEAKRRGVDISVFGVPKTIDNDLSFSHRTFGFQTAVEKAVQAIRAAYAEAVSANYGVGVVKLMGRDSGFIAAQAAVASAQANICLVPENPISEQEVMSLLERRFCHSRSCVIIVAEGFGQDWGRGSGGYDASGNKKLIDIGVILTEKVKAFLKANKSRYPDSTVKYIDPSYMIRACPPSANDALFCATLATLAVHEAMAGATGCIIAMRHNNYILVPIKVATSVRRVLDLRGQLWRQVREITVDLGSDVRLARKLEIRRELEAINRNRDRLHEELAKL

Row | SMILES | Potency
1 | CCC(=O)O[C@H]1CC[C@H]2[C@@H]3CCC4=CC(=O)CC[C@]4(C)[C@H]3CC[C@]12C | inactive
2 | COCC(=O)N(c1c(C)cccc1C)C(C)C(=O)OC (stereo not given) | inactive
3 | Nc1ccc(N)cc1 | inactive
4 | CCC1(c2ccccc2)CCC(=O)NC1=O (stereo not given) | inactive
5 | CC[C@]1(O)CC[C@H]2[C@@H]3CCC4=CCCC[C@@H]4[C@H]3CC[C@@]21C | inactive
6 | CN1C(=O)CN=C(c2ccccc2)c2cc([N+](=O)[O-])ccc21 | inactive
7 | CC(C)(C)OC(=O)c1ncn2c1[C@@H]1CCCN1C(=O)c1c(Br)cccc1-2 | inactive
8 | CN1CCc2cc(Cl)c(O)cc2[C@H]2c3ccccc3CC[C@@H]21 | inactive
9 | CN1C(=O)[C@@H](NC(=O)c2cc3ccccc3[nH]2)N=C(c2ccccc2)c2ccccc21 | inactive
10 | Cc1ncc2n1-c1ccc(Cl)cc1C(c1ccccc1F)=NC2 | inactive
11 | CCCCCCCCCCCC[N+](C)(C)CCOc1ccccc1 | inactive
12 | NCc1cccnc1 | inactive
13 | C[C@H]1C(=O)O[C@@H]2CCN3CC=C(COC(=O)[C@](C)(O)[C@]1(C)O)[C@H]23 | inactive
14 | NC(=O)OCCCc1ccccc1 | inactive
15 | C=CCOC(Cn1ccnc1)c1ccc(Cl)cc1Cl (stereo not given) | inactive
16 | CC(C)[N+](C)(CCC(C(N)=O)(c1ccccc1)c1ccccc1)C(C)C | inactive
17 | Cc1ccc(N=CN(C)C=Nc2ccc(C)cc2C)c(C)c1 | inactive
18 | CC(C)(O)C(Cl)(Cl)Cl | inactive
19 | C#C[C@]1(O)CC[C@H]2[C@@H]3CCC4=CC(=O)CCC4=C3C=C[C@@]21CC | inactive
20 | O=C1NCN(c2ccccc2)C12CCN(CCCOc1ccc(F)cc1)CC2 | inactive
